# Experimental data as given in PubChem BioAssay AID1508601 (ICCB-Longwood Screening Facility, Harvard Medical School, 2020).
# Screen size: about 5,700 compounds; about 85 (1%) were called active. Rule as the data show it: active = p53-positive nuclei above about 36% (passing the limit was not always enough); inactive = the rest. The list comes from a sample in which actives are over-represented; it also holds similar structures and randomly drawn compounds.
# Experiments:
# [1] = p53 stabilisation in HPV-positive human cells, imaging, p53-positive nuclei imaging, 24 h, 48 h (AID 1508601); settings: 24/48 h
# [2] = biological target: Cellular tumor antigen p53 (Homo sapiens) (UniProt P04637); test: as above; settings: 24/48 h, stronger effect = higher value
# [3] = measured here: cell number at 24 h, concentration not given here
# [4] = measured here: cell number at 48 h, concentration not given here
# [5] = measured here: p53 positive nuclei at 24 h, concentration not given here
# [6] = measured here: cell number at 24 h, Library stock concentration: 80 uM
# [7] = measured here: cell number at 24 h, Library stock concentration: 400 uM
# [8] = measured here: cell number at 24 h, Library stock concentration: 2 mM
# [9] = measured here: cell number at 24 h, Library stock concentration: 3.33 mM
# [10] = measured here: cell number at 24 h, Library stock concentration: 10 mM
# [11] = measured here: cell number at 48 h, Library stock concentration: 80 uM
# [12] = measured here: cell number at 48 h, Library stock concentration: 400 uM
# [13] = measured here: cell number at 48 h, Library stock concentration: 2 mM
# [14] = measured here: cell number at 48 h, Library stock concentration: 3.33 mM
# [15] = measured here: cell number at 48 h, Library stock concentration: 10 mM
# [16] = Library stock concentration: 80 uM
# [17] = Library stock concentration: 400 uM
# [18] = Library stock concentration: 2 mM
# [19] = Library stock concentration: 3.33 mM
# [20] = Library stock concentration: 10 mM
# [21] = measured here: p53 positive nuclei at 24 h, Library stock concentration: 80 uM
# [22] = measured here: p53 positive nuclei at 24 h, Library stock concentration: 400 uM
# [23] = measured here: p53 positive nuclei at 24 h, Library stock concentration: 2 mM
# [24] = measured here: p53 positive nuclei at 24 h, Library stock concentration: 3.33 mM
# [25] = measured here: p53 positive nuclei at 24 h, Library stock concentration: 10 mM
# Chain of Cellular tumor antigen p53 (Homo sapiens) (P04637 whole entry, looked up): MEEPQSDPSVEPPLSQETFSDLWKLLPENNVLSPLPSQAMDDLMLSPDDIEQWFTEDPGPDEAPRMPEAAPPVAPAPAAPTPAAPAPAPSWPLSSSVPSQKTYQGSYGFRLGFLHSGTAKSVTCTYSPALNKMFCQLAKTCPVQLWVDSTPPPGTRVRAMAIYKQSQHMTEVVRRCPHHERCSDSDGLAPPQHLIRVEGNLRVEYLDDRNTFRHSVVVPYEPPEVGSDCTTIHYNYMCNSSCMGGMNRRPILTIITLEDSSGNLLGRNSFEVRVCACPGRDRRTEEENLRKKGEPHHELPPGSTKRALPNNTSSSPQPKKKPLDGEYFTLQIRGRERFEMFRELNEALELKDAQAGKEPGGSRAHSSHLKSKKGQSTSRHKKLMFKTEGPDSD
compound,measurement,setting,value
COc1ccc(CNCC2COCCO2)cc1OC (stereo unspecified),"nuclei count, normalised",[1]; [3],101%
same,"nuclei count, normalised",[1]; [4],103%
same,"p53-positive nuclei, normalised",[2]; concentration not given here,0.0897% (inactive)
same,"p53-positive nuclei, normalised",[2]; [5],0.164%
O=C(NOCC(O)CO)c1ccc(F)c(F)c1Nc1ccc(I)cc1F (stereo unspecified),"nuclei count, normalised",[1]; [6],110%
same,"nuclei count, normalised",[1]; [7],101%
same,"nuclei count, normalised",[1]; [8],91.9%
same,"nuclei count, normalised",[1]; [9],96.8%
same,"nuclei count, normalised",[1]; [10],99.9%
same,"nuclei count, normalised",[1]; [11],106%
same,"nuclei count, normalised",[1]; [12],104%
same,"nuclei count, normalised",[1]; [13],95.8%
same,"nuclei count, normalised",[1]; [14],97.9%
same,"nuclei count, normalised",[1]; [15],95.8%
same,"p53-positive nuclei, normalised",[2]; [16],-0.174% (inactive)
same,"p53-positive nuclei, normalised",[2]; [17],-0.189% (inactive)
same,"p53-positive nuclei, normalised",[2]; [18],0.0424% (inactive)
same,"p53-positive nuclei, normalised",[2]; [19],-0.685% (inactive)
same,"p53-positive nuclei, normalised",[2]; [20],0.268% (inactive)
same,"p53-positive nuclei, normalised",[2]; [21],0.00674%
same,"p53-positive nuclei, normalised",[2]; [22],0.0842%
same,"p53-positive nuclei, normalised",[2]; [23],-0.07%
same,"p53-positive nuclei, normalised",[2]; [24],-0.375%
same,"p53-positive nuclei, normalised",[2]; [25],0.0144%
O=Nc1c(O)[nH]c2c(Cl)c(Cl)ccc12,"nuclei count, normalised",[1]; [6],111%
same,"nuclei count, normalised",[1]; [7],99.5%
same,"nuclei count, normalised",[1]; [8],83.2%
same,"nuclei count, normalised",[1]; [10],73.5%
same,"nuclei count, normalised",[1]; [11],109%
same,"nuclei count, normalised",[1]; [12],99%
same,"nuclei count, normalised",[1]; [13],54.9%
same,"nuclei count, normalised",[1]; [15],33.7%
same,"p53-positive nuclei, normalised",[2]; [16],0.16% (inactive)
same,"p53-positive nuclei, normalised",[2]; [17],-0.101% (inactive)
same,"p53-positive nuclei, normalised",[2]; [18],48.3% (inactive)
same,"p53-positive nuclei, normalised",[2]; [20],84.3% (active)
same,"p53-positive nuclei, normalised",[2]; [21],0.217%
same,"p53-positive nuclei, normalised",[2]; [22],0.0912%
same,"p53-positive nuclei, normalised",[2]; [23],2.93%
same,"p53-positive nuclei, normalised",[2]; [25],8.66%
CC(C)C(=O)Oc1ccc(CO)cc1C(CCN(C(C)C)C(C)C)c1ccccc1 (stereo unspecified),"nuclei count, normalised",[1]; [9],113%
same,"nuclei count, normalised",[1]; [14],108%
same,"p53-positive nuclei, normalised",[2]; [19],-0.0601% (inactive)
same,"p53-positive nuclei, normalised",[2]; [24],-0.451%
CCCCC[C@H](O)/C=C/[C@@H]1[C@H](CCCCCCC(=O)O)[C@H](O)C[C@H]1O,"nuclei count, normalised",[1]; [3],103%
same,"nuclei count, normalised",[1]; [4],107%
same,"p53-positive nuclei, normalised",[2]; concentration not given here,-0.142% (inactive)
same,"p53-positive nuclei, normalised",[2]; [5],-0.0664%
O=Nc1c(-c2c(O)[nH]c3cc(Br)ccc23)[nH]c2ccccc12,"nuclei count, normalised",[1]; [6],102%
same,"nuclei count, normalised",[1]; [7],111%
same,"nuclei count, normalised",[1]; [8],106%
same,"nuclei count, normalised",[1]; [9],116%
same,"nuclei count, normalised",[1]; [10],63.9%
same,"nuclei count, normalised",[1]; [3],104%
same,"nuclei count, normalised",[1]; [11],106%
same,"nuclei count, normalised",[1]; [12],106%
same,"nuclei count, normalised",[1]; [13],91.1%
same,"nuclei count, normalised",[1]; [14],101%
same,"nuclei count, normalised",[1]; [15],46.7%
same,"nuclei count, normalised",[1]; [4],113%
same,"p53-positive nuclei, normalised",[2]; [16],-0.018% (inactive)
same,"p53-positive nuclei, normalised",[2]; [17],0.858% (inactive)
same,"p53-positive nuclei, normalised",[2]; [18],4.32% (inactive)
same,"p53-positive nuclei, normalised",[2]; [19],1.69% (inactive)
same,"p53-positive nuclei, normalised",[2]; [20],89.3% (active)
same,"p53-positive nuclei, normalised",[2]; concentration not given here,0.377% (inactive)
same,"p53-positive nuclei, normalised",[2]; [21],-0.0496%
same,"p53-positive nuclei, normalised",[2]; [22],0.519%
same,"p53-positive nuclei, normalised",[2]; [23],1.14%
same,"p53-positive nuclei, normalised",[2]; [24],0.53%
same,"p53-positive nuclei, normalised",[2]; [25],71.9%
same,"p53-positive nuclei, normalised",[2]; [5],0.0936%
O=C1Cc2c([nH]c3ccc(Br)cc23)-c2ccccc2N1,"nuclei count, normalised",[1]; [3],97.1%
same,"nuclei count, normalised",[1]; [4],104%
same,"p53-positive nuclei, normalised",[2]; concentration not given here,-0.0157% (inactive)
same,"p53-positive nuclei, normalised",[2]; [5],0.0601%
O=C1C(c2c(O)[nH]c3ccccc23)=Nc2ccccc21,"nuclei count, normalised",[1]; [9],97.7%
same,"nuclei count, normalised",[1]; [14],95.2%
same,"p53-positive nuclei, normalised",[2]; [19],0.364% (inactive)
same,"p53-positive nuclei, normalised",[2]; [24],-0.221%
OCC1OC(n2cnc3c2NC=NCC3O)CC1O (stereo unspecified),"nuclei count, normalised","[1]; measured here: cell number at 24 h, Library stock concentration: 500 nM",123%
same,"nuclei count, normalised","[1]; measured here: cell number at 24 h, Library stock concentration: 1.5 uM",117%
same,"nuclei count, normalised","[1]; measured here: cell number at 24 h, Library stock concentration: 4.6 uM",116%
same,"nuclei count, normalised","[1]; measured here: cell number at 24 h, Library stock concentration: 13.7 uM",127%
same,"nuclei count, normalised","[1]; measured here: cell number at 24 h, Library stock concentration: 41 uM",122%
same,"nuclei count, normalised","[1]; measured here: cell number at 24 h, Library stock concentration: 123 uM",124%
same,"nuclei count, normalised","[1]; measured here: cell number at 24 h, Library stock concentration: 370 uM",121%
same,"nuclei count, normalised","[1]; measured here: cell number at 24 h, Library stock concentration: 1.111 mM",120%
same,"nuclei count, normalised","[1]; measured here: cell number at 24 h, Library stock concentration: 3.333 mM",122%
same,"nuclei count, normalised",[1]; [10],117%
same,"nuclei count, normalised","[1]; measured here: cell number at 48 h, Library stock concentration: 500 nM",119%
same,"nuclei count, normalised","[1]; measured here: cell number at 48 h, Library stock concentration: 1.5 uM",112%
same,"nuclei count, normalised","[1]; measured here: cell number at 48 h, Library stock concentration: 4.6 uM",114%
same,"nuclei count, normalised","[1]; measured here: cell number at 48 h, Library stock concentration: 13.7 uM",119%
same,"nuclei count, normalised","[1]; measured here: cell number at 48 h, Library stock concentration: 41 uM",118%
same,"nuclei count, normalised","[1]; measured here: cell number at 48 h, Library stock concentration: 123 uM",113%
same,"nuclei count, normalised","[1]; measured here: cell number at 48 h, Library stock concentration: 370 uM",117%
same,"nuclei count, normalised","[1]; measured here: cell number at 48 h, Library stock concentration: 1.111 mM",114%
same,"nuclei count, normalised","[1]; measured here: cell number at 48 h, Library stock concentration: 3.333 mM",113%
same,"nuclei count, normalised",[1]; [15],114%
same,"p53-positive nuclei, normalised",[2]; Library stock concentration: 500 nM,-0.173% (inactive)
same,"p53-positive nuclei, normalised",[2]; Library stock concentration: 1.5 uM,-0.175% (inactive)
same,"p53-positive nuclei, normalised",[2]; Library stock concentration: 4.6 uM,-0.091% (inactive)
same,"p53-positive nuclei, normalised",[2]; Library stock concentration: 13.7 uM,-0.0972% (inactive)
same,"p53-positive nuclei, normalised",[2]; Library stock concentration: 41 uM,0.0195% (inactive)
same,"p53-positive nuclei, normalised",[2]; Library stock concentration: 123 uM,0.029% (inactive)
same,"p53-positive nuclei, normalised",[2]; Library stock concentration: 370 uM,-0.058% (inactive)
same,"p53-positive nuclei, normalised",[2]; Library stock concentration: 1.111 mM,-0.0904% (inactive)
same,"p53-positive nuclei, normalised",[2]; Library stock concentration: 3.333 mM,-0.125% (inactive)
same,"p53-positive nuclei, normalised",[2]; [20],-0.0529% (inactive)
same,"p53-positive nuclei, normalised","[2]; measured here: p53 positive nuclei at 24 h, Library stock concentration: 500 nM",-0.0351%
same,"p53-positive nuclei, normalised","[2]; measured here: p53 positive nuclei at 24 h, Library stock concentration: 1.5 uM",-0.148%
same,"p53-positive nuclei, normalised","[2]; measured here: p53 positive nuclei at 24 h, Library stock concentration: 4.6 uM",-0.0281%
same,"p53-positive nuclei, normalised","[2]; measured here: p53 positive nuclei at 24 h, Library stock concentration: 13.7 uM",0.0187%
same,"p53-positive nuclei, normalised","[2]; measured here: p53 positive nuclei at 24 h, Library stock concentration: 41 uM",-0.0912%
same,"p53-positive nuclei, normalised","[2]; measured here: p53 positive nuclei at 24 h, Library stock concentration: 123 uM",-0.0944%
same,"p53-positive nuclei, normalised","[2]; measured here: p53 positive nuclei at 24 h, Library stock concentration: 370 uM",-0.0326%
same,"p53-positive nuclei, normalised","[2]; measured here: p53 positive nuclei at 24 h, Library stock concentration: 1.111 mM",-0.148%
same,"p53-positive nuclei, normalised","[2]; measured here: p53 positive nuclei at 24 h, Library stock concentration: 3.333 mM",-0.0881%
same,"p53-positive nuclei, normalised",[2]; [25],-0.148%
CC(C)CC(NC(=O)C(O)C(N)Cc1ccccc1)C(=O)O (stereo unspecified),"nuclei count, normalised",[1]; [6],115%
same,"nuclei count, normalised",[1]; [7],119%
same,"nuclei count, normalised",[1]; [8],104%
same,"nuclei count, normalised",[1]; [10],105%
same,"nuclei count, normalised",[1]; [11],111%
same,"nuclei count, normalised",[1]; [12],113%
same,"nuclei count, normalised",[1]; [13],108%
same,"nuclei count, normalised",[1]; [15],111%
same,"p53-positive nuclei, normalised",[2]; [16],-0.159% (inactive)
same,"p53-positive nuclei, normalised",[2]; [17],-0.07% (inactive)
same,"p53-positive nuclei, normalised",[2]; [18],-0.0155% (inactive)
same,"p53-positive nuclei, normalised",[2]; [20],0.0117% (inactive)
same,"p53-positive nuclei, normalised",[2]; [21],-0.122%
same,"p53-positive nuclei, normalised",[2]; [22],0.00728%
same,"p53-positive nuclei, normalised",[2]; [23],-0.122%
same,"p53-positive nuclei, normalised",[2]; [25],0.0829%
